Unmarked numbers belong to inactive results. The rule behind the calls is not given here.

Chain of Pantothenate synthetase (Mycobacterium tuberculosis (strain ATCC 25618 / H37Rv)) (P9WIL5 whole entry, looked up): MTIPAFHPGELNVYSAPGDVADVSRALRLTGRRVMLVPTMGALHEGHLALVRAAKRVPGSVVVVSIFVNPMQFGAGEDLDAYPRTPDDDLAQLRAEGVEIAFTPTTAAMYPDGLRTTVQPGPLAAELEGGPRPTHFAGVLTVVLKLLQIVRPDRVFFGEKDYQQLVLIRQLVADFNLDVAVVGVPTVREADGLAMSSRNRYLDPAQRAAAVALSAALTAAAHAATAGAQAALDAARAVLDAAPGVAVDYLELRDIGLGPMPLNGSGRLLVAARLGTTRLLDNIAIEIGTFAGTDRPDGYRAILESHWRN

The assay has as its target Pantothenate synthetase (Mycobacterium tuberculosis (strain ATCC 25618 / H37Rv)) (UniProt P9WIL5). The assay is described as follows: Recombinant Mtb pantothenate synthetase (PanC) inhibitors, coupled enzyme, confirmatory (AID 375).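 Note: 0% = full reaction with vehicle and 100% = no enzyme background.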 To be noted: coupled enzyme assay; at 10 µM, stronger effect = higher value.
The inhibition is the share of the control response that was lost under treatment. `CC(=O)NC1(C(F)(F)F)NC(=O)N(CC(C)C)C1=O` (configuration not stated): the inhibition was 0%. Turning to `C=CCc1cccc2cc(C(=O)NCc3cccnc3)c(=O)oc12`, the inhibition was 1%. For `Cc1ccc2nc(NC(=O)C3CCCN(S(=O)(=O)c4cccc5nonc45)C3)sc2c1` (configuration not stated), the inhibition was 1%. For the compound `CC(C)CNC(=O)C1C2C=CC(C2)C1C(=O)O` (configuration not stated), the inhibition is 7%. As for `Cn1c(C(=O)N2CCCC(C(=O)NCCCc3ccccc3)C2)cc2sccc21` (configuration not stated), the inhibition was 0%. In the case of `CCOC(=O)N1CCN(C(=O)CSc2ncnc3ccccc23)CC1`, the inhibition is 0%. Take `CCCSc1nc2c(cnn2-c2ccc(Cl)cc2)c(=O)[nH]1`: the inhibition was 0%. `CCCCCC1CC(CC(=O)O)C(=O)O1` (configuration not stated): the inhibition is 6%. For the compound `COc1cccc(C(=O)NCc2nnc(SCC(=O)Nc3nccs3)n2-c2ccccc2)c1`, the inhibition is 2%. As to `CCCOc1cccc(C(=O)N(Cc2ccco2)C2CCS(=O)(=O)C2)c1` (configuration not stated), the inhibition was 0%.

On to `COCCCN(C(C)=O)c1nc(-c2ccccc2)cs1`, for which the inhibition was 0%. `CC(C)COc1ccc(C(=O)OCCN2CCOCC2)cc1`: the inhibition was 1%. As for `CCC(C)NC(=O)CCNS(=O)(=O)c1ccc(Br)cc1` (configuration not stated), the inhibition is 0%. Under `CN(C)C(=O)Cn1c(SCC(=O)NC2CCCCC2)nc2ccccc21` stands 0%; under `COc1ccc(C(=O)NCc2nnc(SCC(=O)Nc3cc(C)cc(C)c3)o2)cc1OC`, 0%. For `Cn1c(=O)c2c(nc(SCC(=O)NCc3ccco3)n2C)n(C)c1=O`, the inhibition was 0%.

Regarding `CC1=C(C(=O)Nc2cccnc2)C(c2ccc(C(C)C)cc2)n2ncnc2N1` (configuration not stated), the inhibition was 1%.

The record behind these values is PubChem BioAssay.
